The structures appear in SMILES notation. Inconclusive results are not listed. Where a call stands in place of a potency, no number is given. Activity calls are given as the source filed them. Calls follow the shape of the dose curve; as a rule, active = well fitted inhibition curve with a large enough effect; inconclusive = small, poorly fitted or top-dose-only effect; inactive = no such curve, though single readings can be large or run the other way.

The nature of this experiment: Primary qHTS for small molecule stabilizers of the endoplasmic reticulum resident proteome: Secreted ER Calcium Modulated Protein (SERCaMP) assay (AID 1508630). The following applies: SH-SY5Y GLuc-SERCaMP (Gaussia luciferase released on ER calcium loss) secretion, thapsigargin, luminescence; series mostly up to 38.4 µM. An excerpt: Assay Provider: Brandon K. Harvey Ph.D.
National Institute on Drug Abuse, National Institutes of Health, Baltimore, MD
Endoplasmic reticulum (ER) dysregulation is associated with human pathologies including neurodegenerative, cardiovascular, muscular, and diabetic conditions. Maintenance of ER calcium is critical for functions of the ER and its depletion can lead to loss of ER resident proteins, in a process termed exodosis. Therapeutic compounds capable of attenuating the redistribution of ER proteins under pathological conditions may slow or stop disease progression. To identify such compounds, we performed a quantitative high-throughput screen (qHTS) using the SERCaMP assay, which monitors secretion of ER resident proteins triggered by calcium depletion.
SERCaMP was initially developed as a reporter of ER calcium homeostasis using a Gaussia luciferase with a modified signal peptide and carboxy-terminus (GLuc-SERCaMP), modifications that confer secretion of the reporter in response to ER calcium depletion (Henderson et al., 2014). The assay was used to screen 9,501 compounds, including a collection of drugs approved by the FDA (US), EMA (EU), NHI (Japan), and HC (Canada) regulatory agencies (Huang et al., 2011). Since the SERCaMP reporter reflects the exodosis phenomenon (Trychta et al., 2018a), compounds identified in the screen have the potential to prevent exodosis by different mechanisms such as stabilizing ER calcium or augmenting ERS retrieval.
1. Henderson, M.J., Wires, E.S., Trychta, K.A., Richie, C.T., and Harvey, B.K. (2014). SERCaMP: a carboxy-terminal protein modification that enables monitoring of ER calcium homeostasis. Mol Biol Cell 25, 2828-2839.
2. Huang, R., Southall, N., Wang, Y., Yasgar, A., Shinn, P., Jadhav, A., Nguyen, D.T., and Austin, C.P. (2011). The NCGC pharmaceutical collection: a comprehensive resource of clinically approved drugs enabling repurposing and chemical genomics. Sci Transl Med 3, 80ps16.
3. Trychta, K.A., Back, S., Henderson, M.J., and Harvey, B.K. (2018a). KDEL Receptors Are Differentially Regulated to Maintain the ER Proteome under Calcium Deficiency. Cell Rep 25, 1829-1840 e1826.
SEQUENCE No. (1, 2, 3, etc.); […] (e.g., Cells, Incubation, Reagent, etc.); VALUE and DESCRIPTION.
1; Reagent; 5 uL; 1000 SH-SY5Y cells per wells
3; Compound; 23 nL; Control inhibitor / compound library
5; Reagent; 100 nM; Thapsigargin
7; Reagent; 1 uL; 0.5x coelenterazine
8; Detection; Luminescence; ViewLux imaging system
NOTES (numbers refer to sequence above)
1; SH-SY5Y human neuroblastoma cells stably expressing GLuc-SERCaMP (SH-SY5Y-GLuc-ASARTDL) cells were seeded in 1,536 well white tissue culture treated plates (Corning, Cat# 7464) in DMEM-high glucose-sodium pyruvate (ThermoFisher Scientific, Cat #10569) supplemented with 10% bovine growth serum (Hyclone), 10 U/ml penicillin (Gibco), 10 ug/ml streptomycin (Gibco), and 20 mM HEPES.
2; Assay plates were incubated for 5 hour at 37C in a humidified incubator containing 5% CO2.
3; qHTS libraries (23 nl, final concentrations of 1.53 uM, 7.67 uM, 38.3 uM) or controls (neutral control: DMSO, positive control: dantrolene) were added using a Kalypsis pin-tool Robotic System equipped with 1536 pinheads.
4; Cells were then incubated for 16 hours at 37C, 5% CO2.
5; Thapsigargin was added at 100 nM to deplete ER calcium stores.
6; Cells were incubated for 4 hour (37 °C, 5% CO2)
7; Gaussia luciferase in the medium was measured by adding 1 ul of 0.5x coelenterazine (final concentration 0.07x) prepared in Gaussia Luciferase Glow Assay Buffer (Pierce), without addition of the Cell Lysis Buffer Reagent.
8; Luminescence was measured using a ViewLux […] CCD imaging system (Perkin Elmer) equipped with clear filters. […] The same controls were also used for the calculation of the Z' factor, a measure of assay quality control, as previously described (Zhang et al., 1999). […]
A general note: In qHTS, concentration-response curves come from the screen itself.
For `CC(C)(C)NCC(O)COc1ccccc1OCC1CCCO1` (stereo not given), the Potency result was “inactive”.
Then `Cc1ccccc1N1CCN(CCc2nnc3n2CCCC3)CC1`, with “inactive”; and `CCC(=O)Oc1ccc2c(c1)CC[C@@H]1[C@@H]2CC[C@@]2(C)[C@H]1C[C@@H](OC(=O)CC)[C@@H]2OC(=O)CC`, with “inactive”; and `COCCc1ccc(OCC2CO2)cc1` (stereo not given), with “inactive”.
Then `Cc1cccc(C)c1NC(=O)c1cc(S(N)(=O)=O)c(Cl)cc1O`, with “inactive”; and `O=C(Nc1ccc(Cl)cc1)Nc1ccc(Cl)c(C(F)(F)F)c1`, with “inactive”; and `Nc1ccc2cc3ccc(N)cc3nc2c1`, with “inactive”.
The same measure for `CN1N=C(C(N)=O)CCC1=O`: “inactive”; for `Clc1ccc2c(c1)Nc1ccccc1S2`: “inactive”.
With `CCN(CC)CC(=O)Nc1c(C)cccc1C(=O)OC`, the Potency result was “inactive”.
The same measure for `O=C(O)CCCC[P+](c1ccccc1)(c1ccccc1)c1ccccc1`: “inactive”; for `CCC(C(=O)NC(=O)NC(C)=O)c1ccccc1` (stereo not given): “inactive”; for `CN(C(=O)C(Cl)Cl)c1ccc(OC(=O)c2ccco2)cc1`: “inactive”.
The same measure for `Nc1ncnc2c1ncn2Cc1c(F)cccc1Cl`: “inactive”.
Then `CC(=O)OCC(=O)[C@@]1(O)[C@H](OC(C)=O)C[C@H]2[C@@H]3CCC4=CC(=O)C=C[C@]4(C)[C@@]3(F)[C@@H](O)C[C@@]21C`, with “inactive”; and `COc1ccccc1OCC1CNC(=O)O1` (stereo not given), with “inactive”; and `COc1cc(C(=O)OC(COCCC(C)C)CN2CCOCC2)cc(OC)c1OC` (stereo not given), with “inactive”.
For `Cn1c(=O)c2c(ncn2CC(=O)O)n(C)c1=O`, the Potency entry is “inactive”.
Then `C#CC(C)(CC)OC(=O)c1ccccc1C(=O)O` (stereo not given), with “inactive”.
The same measure for `CCCCCCCCCCCCCCCC[N+](C)(C)Cc1ccccc1`: “inactive”.
The same measure for `COC(=O)/C=C(/C)N`: “inactive”; for `O=C(O)CCC(=O)OC[C@@H](NC(=O)C(Cl)Cl)[C@H](O)c1ccc([N+](=O)[O-])cc1`: “inactive”.
Take `COc1cc(OC)nc(O[C@H](C(=O)O)C(OC)(c2ccccc2)c2ccccc2)n1`: the Potency entry was “inactive”.
The same measure for `O=C1NC(c2ccccc2)(c2ccccc2)C(=O)N1COP(=O)(O)O`: “inactive”; for `Cc1ccc(/C=N/n2c(-c3ccccc3)csc2=S)cc1`: “inactive”.
Then `C[C@H]1C[C@@H]2[C@H]([C@@H](O)C[C@@]3(C)[C@H]2CC[C@]3(O)C(=O)CO)[C@@]2(C)C=CC(=O)C=C12`, with “inactive”; and `COc1ccc([C@@H]2Sc3ccccc3NC(=O)[C@@H]2O)cc1`, with “inactive”.
Then `CCC[C@H](N[C@@H](C)C(=O)N1[C@H](C(=O)O)C[C@@H]2CCCC[C@@H]21)C(=O)OCC`, with “inactive”.
Take `COc1ccccc1N1CCN(CC(O)COc2cc(OC)c(OC)c(OC)c2)CC1` (stereo not given): the Potency entry is “inactive”.
Consider `O=C(OCC1(COC(=O)c2cccnc2)CCCC(COC(=O)c2cccnc2)(COC(=O)c2cccnc2)C1O)c1cccnc1`, for which the Potency entry was “inactive”.
Then `COc1c(C)c2c(c(O)c1C/C=C(\C)CCC(=O)OCCN1CCOCC1)C(=O)OC2`, with “inactive”; and `COc1ccc2c(c1)CCCC2=O`, with “inactive”.
The same measure for `Cc1sccc1Br`: “inactive”; for `CC(C)NC(=O)c1ccc(C=O)cc1`: “inactive”.
As for `NS(=O)(=O)c1cc2c(cc1Cl)CN(C1CCCCC1)C2=O`, the Potency entry was “inactive”.
Then `O=C1Cc2cc(Cl)ccc2N1`, with “inactive”.
The same measure for `O=C(c1ccco1)N1CCNCC1`: “inactive”; for `Oc1ccccc1-c1nnco1`: “inactive”; for `Cc1cc(C(C)(C)C)c(O)c(C(C)(C)C)c1`: “inactive”.
Regarding `NS(=O)(=O)c1ccc(N2CCCCS2(=O)=O)cc1`, the Potency entry is “inactive”.

Source of the values: PubChem BioAssay (NCATS).
